Records with an inconclusive call do not appear. Activity calls are given as the source filed them. Calls come from the whole dose curve; as a rule, active = well fitted inhibition curve with a large enough effect; inconclusive = small, poorly fitted or top-dose-only effect; inactive = flat fitted curve, though single readings scatter.
These compounds were tested on KB-3-1 (assay: Cytotoxic Profiling of Annotated Libraries Using Quantitative High-Throughput Screening (AID 1296008; note: nearly all actives have a fitted effect of over 60% in size)). Conditions: Five cell lines viability, CellTiter-Glo ATP luminescence, 48-72 h; max response: active compounds read low.
Summary of the method: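 Cytotoxicity was measured as CellTiter-Glo ATP luminescence, read after 10 min at room temperature. Compound treatment of the cells lasted 48 or 72 hr at 37 degrees Celsius in a qHTS format.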
With `C=C(COC(=O)CC(C)C)C1Cc2cc(C(C)=O)ccc2O1` (centres undefined) the max response was 4.45% (inactive).
`COc1cc(OC)cc(-c2ccc3c(-c4ccc(F)cc4)[nH]nc3n2)c1` was tested, and the outcome was “inactive”.
`C[C@H](O)C(O)(C(=O)OCc1ccccc1NC(=O)CCC(N)C(=O)O)[C@H](C)O` (some centres undefined) was tested, and the outcome was “inactive”.
With `CC(CC12CCCN1C(=O)C1CCCN1C2=O)OC(N)=O` (centres undefined) the max response was 4.48% (inactive).
For `CC12CC(c3ccoc3)OC(=O)C1CCC1(C)C2CCC(O)C1(C)O` (centres undefined), the max response was 6.59% (inactive).
In the case of `CC1(C)CC[C@]2(C(=O)O)CC[C@]3(C)C(=CCC4[C@@]5(C)C[C@@H](O)[C@H](O)[C@@](C)(CO)C5[C@H](O)C[C@]43C)[C@@H]2C1` (some centres undefined), the outcome is reported as “inactive”.
In the case of `COc1cc(C)c(C(=O)OC2C(C)OC(OC3CCC(C)C4C3C=C(C)C3/C(C)=C\CC/C(C)=C/C5(C)C=C(C(=O)O)C(C)CC56OC(=O)/C(=C(\O)C34C)C6=O)C(O)C2O)c(OC)c1` (centres undefined), the max response is reported as -3.91% (inactive).
In the case of `C[C@@H](c1ccccc1)N(C(N)=NC#N)c1cccc2ncccc12`, the outcome is reported as “inactive”.
For `O=C(O)c1cccc(C(=O)CCC2OC(n3cnc4c(=O)[nH]cnc43)C(O)C2O)c1` (centres undefined), the max response was 3.59% (inactive).
For `Cc1cn(-c2cc(NC(=O)c3ccc(C)c(Nc4nccc(-c5cnccn5)n4)c3)cc(C(F)(F)F)c2)cn1`, the max response was -2.9% (inactive).
With `C=C(C(=O)O)C1CC(OC(=O)CC(C)CC)C2(C)CCCC(=C)C2C1` (centres undefined) the max response was 2.84% (inactive).
With `O=C(O)CCc1c(C(=O)O)[nH]c2cc(Cl)cc(Cl)c12` the outcome was “inactive”.
`CC(C)C1(O)C=C2C(=O)CC3C(C)(C(=O)O)CCCC3(C)C2CC1` (centres undefined) was tested, and the max response was -0.238% (inactive).
In the case of `COc1cc2c(cc1O)CC(O)(CO)C(CO)C2c1ccc(OC2OC(CO)C(O)C(O)C2O)c(OC)c1` (centres undefined), the outcome is reported as “inactive”.
With `C=C1C(OC(C)=O)[C@@]23CCC4[C@](C)(C(=O)O)CCC[C@@]4(C)[C@]2(O)CC[C@H]1C3` (some centres undefined) the max response was 0.958% (inactive).
In the case of `C=C(C)C1Cc2c(ccc3c2OCC(c2ccc(O)cc2O)C3)O1` (centres undefined), the max response is reported as -21.6% (inactive).
With `COC(=O)C1=COC(OC2OC(CO)C(O)C(O)C2O)C2C(COC(=O)/C=C/c3ccc(O)cc3)C(O)C(O)C12` (centres undefined) the outcome was “inactive”.
`C=C1CC/C=C(/CO)C(=O)C[C@@H]2[C@@H]1C[C@@]2(C)COC(C)=O` was tested, and the max response was 5.17% (inactive).
`COC(O)(CC(C)C)C1Oc2cc(C)[nH]c(=O)c2O1` (centres undefined) was tested, and the max response was 6.46% (inactive).
For `CN1CCN(C2=Nc3ccccc3Nc3ccc(O)cc32)CC1`, the outcome was “inactive”.
In the case of `O=C(O)CC/C=C\C[C@H]1CO[C@@H](c2ccccc2Cl)O[C@H]1c1ccccc1O`, the max response is reported as 3.23% (inactive).
In the case of `C=C1C(=O)O[C@@H]2/C=C(\C)CC/C=C(\C(=O)O[C@@H]3O[C@H](CO)[C@@H](O)[C@H](O)[C@H]3O)CC[C@@H]12`, the max response is reported as -8.71% (inactive).
`C/C(=C\CC[C@H](CO)[C@@H]1CC[C@]2(C)C3=C(CC[C@@]12C)[C@@]1(C)CCC(=O)C(C)(C)C1CC3)C(=O)O` (some centres undefined) was tested, and the max response was 6.51% (inactive).
With `C=C1CC[C@H]2[C@@](C)(CCC(OC3OC(CO)C(O)C(O)C3O)[C@@]2(C)CO)C1C(=O)CC1=CCOC1=O` (some centres undefined) the outcome was “inactive”.
`Cc1cc(Cn2cnc3c2CC(C(=O)O)N(C(=O)C(c2ccccc2)c2ccccc2)C3)ccc1N(C)C` (centres undefined) was tested, and the max response was 5.82% (inactive).
`CC1(C)CCC2(C(=O)O)CCC3(C)C(=CCC4C5(C)CCC(O)C(C)(CO)C5C(O)CC43C)C2C1` (centres undefined) was tested, and the max response was 4.19% (inactive).
With `C=CC(C)(C)C12Nc3c(ccc4c3OC(C)(C)C=C4)C1(O)CC1C(=O)N3CCCC3C(=O)N12` (centres undefined) the outcome was “inactive”.
In the case of `C=CC1(C)CC2CCC3C(C)(C(=O)O)CCCC3(C)C2=CC1=O` (centres undefined), the outcome is reported as “inactive”.
With `CC(C)c1ccc2c(c1)C(=O)CC1C(C)(C(=O)O)CCCC21C` (centres undefined) the max response was -0.919% (inactive).
For `NC[C@H]1CCC[C@@H](CNC(=O)[C@@H](Cc2c[nH]c3ccccc23)NC(=O)N2CCC3(C=Cc4ccccc43)CC2)C1`, the outcome was “inactive”.
For `C[C@H]1CC[C@H]2[C@@H](C=C[C@@](C)(O)[C@]2(C)C(=O)CCO)C1`, the max response was 5.8% (inactive).
For `CC(=O)OC[C@]12[C@H](OC(C)=O)[C@H](OC(=O)c3ccccc3)[C@@H]3[C@@H](OC(C)=O)[C@]1(OC3(C)C)[C@H](C)C[C@H](OC(=O)c1ccccc1)[C@@H]2OC(=O)c1ccccc1`, the max response was -5.99% (inactive).
`CCOC(=O)CSc1nc2c(sc3ccccc32)c(=O)n1CCCN1CCCC1` was tested, and the outcome was “inactive”.
For `CC(C)=CCC[C@](C)(O[C@@H]1O[C@H](CO[C@@H]2O[C@@H](CO)[C@H](O)[C@H]2O[C@@H]2OC[C@@H](O)[C@H](O)[C@H]2O)[C@@H](O)[C@H](O)[C@H]1O)[C@H]1CC[C@]2(C)[C@@H]1[C@H](O)CC1[C@@]3(C)CC[C@H](O[C@@H]4O[C@H](CO)[C@@H](O)[C@H](O)[C@H]4O[C@@H]4O[C@H](CO)[C@@H](O)[C@H](O)[C@H]4O)C(C)(C)C3CC[C@]12C` (some centres undefined), the max response was 8.39% (inactive).

— PubChem BioAssay (NCATS)
% is set by controls: 0 for no effect and ±100 for the full control effect.
